The panel holds about 83,000 compounds, 20% with a hit somewhere; the sample as a whole holds those more often.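 In brief: 96-well plates, 48 h treatment, single concentration, percent growth endpoint.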 Values without a mark were called inactive. Calls of active or inactive are those of the source. Rule for the calls: active = growth percent below 10; inactive = the rest.
tested on: MDA-MB-468 breast; assay: NCI-60 one-dose screen, 48 h (100 = growth as untreated, 0 = no growth, -100 = all killed); conditions: 10 µM unless noted

| Compound | growth |
| --- | --- |
| CC1(C)N=C(N)N=C(N)N1c1cccc(/C=C/C=C/c2cccc([N+](=O)[O-])c2)c1 | 16.2% |
| COc1ccc2c(c1)C/C(=C\c1cc(-c3ccc4c(c3)OCO4)n[nH]1)C2=O | 37.8% |
| COc1cc(C(=O)c2c(-c3ccccc3)oc3ccccc23)cc(OC)c1O | 0.857% (active) |
| COc1cc(C(=O)N/N=C/c2cc3cc(OCc4ccccc4)ccc3nc2OC)cc(OC)c1OC | 85.2% |
| Cc1cc2nc(C(Cl)Cl)nc(-c3ccc(S(=O)(=O)N(C)C)cc3)n2n1 | -20.2% (active) |
| O=C(/C=C/c1cn(-c2ccccc2)nc1-c1ccc([N+](=O)[O-])cc1)c1ccc(Cl)cc1 | 39.5% |
| COc1c(C2CC(=O)Nc3c2cnn3Cc2ccco2)cc2c(c1OC)OCO2 (stereo not given) | 16.2% |
| O=C(Nc1ccccc1O)c1ccc(CNC(=O)c2sccc2Nc2ccnc(C(F)(F)F)c2)cc1 | 14.8% |
| C=C(c1ccc(N(C)C)cc1)c1ccc(N(C)C)cc1 | -30.9% (active) |
| COc1nc2ccccc2cc1/C=C1/C=C(c2ccccc2)NC1=O | 29% |
| COc1ccc(-c2nc3sc4c(c3c(=O)[nH]2)CCCCCC4)cc1 | 98.5% |
| Cn1cc(-c2nc(-c3c[nH]c4ncc(F)cc34)cs2)c2cccnc21 | -0.356% (active) |
| C[C@H]1[C@H](C)CC[C@]2(C(=O)N3CCN(C)CC3)CC[C@]3(C)C(=CC[C@@H]4[C@@]5(C)C/C(=C/c6ccco6)C(=O)C(C)(C)[C@@H]5CC[C@]43C)[C@H]12 | 19.2% [100 µM] |
| C=CCn1c(SCC(=O)Nc2ccc(/C(C)=N/O)cc2)nnc1-c1cc(-c2ccc(S(N)(=O)=O)cc2)nc2ccccc12 | 57% |
| COc1ccc(N)c(-c2cc3c(c4c2[nH]c2ccc(OC)cc24)CCCC3)c1 | 94.5% |
| CCCNCCC(C)=O | 127% |
| Cc1cccc(NC(=O)c2sc3nc4c(cc3c2N)C(=O)CCC4)c1 | 33.1% |
| CC12CCC3c4ccc(O)cc4CCC3C1CCC2=O (stereo not given) | 96.4% |
| O=C1CC(c2ccc(Cl)cc2)c2ncn(-c3cccc(Cl)c3)c2N1 (stereo not given) | 41.3% |
| Cn1cc(-c2ccc(F)c(C(F)(F)F)c2)nc1C1CCN(c2ncnc3[nH]ncc23)CC1 | 64.6% |

| Compound | growth |
| --- | --- |
| CC1=C(CCCOC(=O)NCCCl)C2=C(C)C3(CC3)[C@@](C)(O)C(=O)C2=C1 | -55% (active) |
| OC(c1ccccc1)c1ccccn1 (stereo not given) | 103% |
| C#C[C@@]1(O)[C@@H](CO)O[C@@H](n2cc(F)c3c(N)ncnc32)[C@@H]1O | -46.2% (active) |
| NC(=O)Nc1ccc2ncnc(Nc3cccc(O)c3)c2c1 | 67.9% |
| COc1ccc2[nH]c(C(=O)OCc3ccc4c(Cl)cc(Cl)c(O)c4n3)cc2c1 | -83.1% (active) |
| C=C(c1ccc(C(=O)O)cn1)c1cc2c(cc1C)C(C)(C)CCC2(C)C | 91.5% |
| Cc1ccc(C(=O)/C=C/c2ccccc2)s1 | 89.7% |
| CCNC(=O)c1ccc2c(c1)nc(-c1ccc(Cl)cc1)n2-c1cc(C(C)(C)C)[nH]n1 | 32.8% |
| Nc1ccc2c(c1)Cc1cc(NC(=O)C(F)(F)F)ccc1-2 | 75.7% |
| Cc1sc(N=Nc2ccc(N(C)C)cc2)[n+]([O-])c1C | 75.2% |
| Cc1cc2nc3c4ccc(Br)cc4n(CCN(C)C)c3nc2cc1C | -6.68% (active) |
| CC(C)n1cc(C2=C(c3cccc4ccccc34)C(=O)NC2=O)c2cc(Br)ccc21 | 44.4% |
| COc1ccc(C(=O)CC(c2ccccc2)C(C#N)c2ccccc2)cc1 (stereo not given) | 69.8% |
| CCCCCCCCCCCCCCCCNc1ccccc1 | 108% |
| Oc1cccnc1CN1CCCC1 | 104% |
| COc1cc(C2CC(c3ccccc3)=NN2C=O)ccc1Oc1ccnc2cc(Cl)ccc12 (stereo not given) | 16.5% |
| Cc1c(Cl)cccc1NC(=O)c1sc2nc3c(cc2c1N)C(=O)CCC3 | 48.6% |
| Brc1ccc(-c2[nH]ncc2-c2c[nH]c3ccccc23)cc1 | 99.5% |
| CO[C@H]1CC(O[C@@H]2/C(C)=C/C[C@@H]3C[C@@H](C[C@]4(C=C[C@H](C)[C@@H](C5CCCCC5)O4)O3)OC(=O)[C@@H]3C=C(C)[C@@H](O)[C@H]4OC/C(=C\C=C\[C@@H]2C)[C@]43O)O[C@@H](C)C1O[C@H]1C[C@H](OC)[C@@H](O)[C@H](C)O1 (stereo not given in full) | -72.5% (active) |
| CC(C)CCSc1nc(-c2ccc(F)cc2)c(C#N)c(N2CCN(C)CC2)n1 | 98.3% |

— PubChem BioAssay (NCI)
